In the first experiment the target is PPARGC1A. In words: pooled miR-30 sensor sort-seq; sequence = guide strand. The settings on record: shRNA.
In turn, TAGGTAATGAAACCATAGCTGT showed a sensor-assay potency score (higher = more potent) of -0.856.
Sequence TTTATCACTTTCATCTTCGCTG displayed a sensor-assay potency score (higher = more potent) of 0.495.
Turning to TTACATTTGAATATTCTTGATT, the sensor-assay potency score (higher = more potent) came to 0.253.
Sequence TTGCTGTTGACAAATACTCTTC yielded a sensor-assay potency score (higher = more potent) of -0.955.
TTGACAAATACTCTTCGCTTTA displayed a sensor-assay potency score (higher = more potent) of -1.03.
The sequence TAGGTCTGCATAGTTAGACTTG showed a sensor-assay potency score (higher = more potent) of -0.55.
The same measure, in the same setting: as for TAGTTGTCTAGAGTCTTGGAGC, the figure is -1.01.

The next experiment addresses PPCS. The description is as above. The settings on record: shRNA.
For the sequence TTGATGCTGATAAATTTCCAAA, the sensor-assay potency score (higher = more potent) is -1.35.
Take TTGTAGTTTTCACCATCTCTAA: the sensor-assay potency score (higher = more potent) was -1.34.
Same read-out and setting: as for TACAATAAACACAAAGGACTGT, the figure is 0.367; as for TAAATTTCCAAAGCCTTCCGAG, -0.661.
TTTTTTTGTAGTTTTCACCATC returned a sensor-assay potency score (higher = more potent) of -0.312.
Take TTCACCATCTCTAAGAGCCCTG: the sensor-assay potency score (higher = more potent) is -0.3.
Still for that read-out and setting: as for TTTGGCACCATCTTCATTGTTA, the figure is 0.148.
The same measure, in the same setting: in the case of TAAACACAAAGGACTGTCGTGA it was 0.415.
Still for that read-out and setting: as for TTATCCACTATCTTCTCTTCTA, the figure is -0.111; as for TCTGATAGCAATAACTTGGTTT, 0.221; as for TTCTCTTCTATCTCTACGCCTT, -0.45.
Take TTCATTGTTATCTGCAGTGGGC: the sensor-assay potency score (higher = more potent) was -0.306.

The target in the next experiment is PPEF1. The description is as above. The settings on record: shRNA.
TTGTATGTGAGTGAAATTCGGC returned a sensor-assay potency score (higher = more potent) of -0.494.
On the same count and under the same terms, in the case of TTATGCAAAATTTCTTTCGTGA it was 0.493; in that of TATCGAGTCCACATAATCCCAT, -1.01; in that of TAGTTTTCCAACATGAAGGAAA, -0.591.
As to TTTTATTGTGCTTCGAGTCAGT, the sensor-assay potency score (higher = more potent) amounted to 0.317.
Turning to TTTTCTGTGGTCTTGAAGTTGG, the sensor-assay potency score (higher = more potent) was -0.736.
As for TAATGCTGAAACCAAATCCTAT, the sensor-assay potency score (higher = more potent) was -0.921.
Still for that read-out and setting: in the case of TAGTAGTTTTCTCTTGTGCTGT it was -0.247; in that of TAATCTTACCAATAACAGCTTG, -0.683.
Take TTCATCAGCATATTCGATGGAC: the sensor-assay potency score (higher = more potent) was -0.181.
On the same count and under the same terms, in the case of TTGTTCATCAGCATATTCGATG it was -0.664.
Same read-out and setting: in the case of TTTTCCATAGTATCCACTCTTT it was -0.493.

The next experiment deals with PPIA. The description is as above. The settings on record: shRNA.
Consider TCATCTTCAAATTTCTCCCCAT, for which the sensor-assay potency score (higher = more potent) was -0.0656.
In turn, ATAATCATAAACTTAACTCTGC showed a sensor-assay potency score (higher = more potent) of 0.46.
TTAGGATGAAGTTCTCATCTTC yielded a sensor-assay potency score (higher = more potent) of 0.589.
For the sequence TATTTCATAATCATAAACTTAA, the sensor-assay potency score (higher = more potent) was -0.804.
On the same count and under the same terms, in the case of TTGCTGGTCTTGCCATTCCTGG it was -1.6.
Still for that read-out and setting: in the case of TACAGAAGGAATGATCTGGTGG it was 0.317; in that of TAACCAAATCCTTTCTCTCCAG, -0.631; in that of TTCTGCTGTCTTTGGGACCTTG, -0.756.
Same read-out and setting: in the case of TCTTCTTGCTGGTCTTGCCATT it was -1.28.
Further: reference of the scale not given here.
